Screening results: PubChem, National Center for Advancing Translational Sciences (NCATS)
An excerpt weighted towards active compounds, which were near 2% of everything screened.
FUS suppressor – qHTS for Suppressors of FUS Proteinopathy: Primary screen using FUS-linked yeast assay | S. cerevisiae FUS-expressing, growth rescue, OD600, 24 h | actives 0.24% (n = 390,000) | Potency, µM (highest dose often 76.6 µM), hits mostly activators;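 further: plate controls were DMSO vehicle for no effect and reference control for full effect; nearly all actives have a fitted effect of over 55% in size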
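Read-out: OD at 600 nm after 24hr at 30C, reporting rescue of FUS-induced yeast toxicity. Cells at OD 0.005 in galactose (2%) minimal medium; compounds tested in a dilution series; CP55940 titration from 92uM final as control.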
GRP78 ERSR act – qHTS for Inducers of the Endoplasmic Reticulum Stress Response (ERSR) in Human Glioma: qHTS. U87-MG GRP78 promoter luciferase reporter, 16 h. Potency, µM, for the others: at the top dose activation, actives largely listed as activators. actives 0.02% (n = 420,000); further: series mostly up to about 76 µM; % of control where 0% means no effect; nearly all actives have a fitted effect of over 35% in size
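Stably transfected U87-MG glioma cells carrying a GRP78-based luciferase sensor; 16 h compound incubation. Luminescence end-point read 10 min after Bright-Glo addition at room temperature.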
Abeta yeast res – qHTS for compounds that reverse cellular toxicity of Amyloid beta (A-beta) peptide in yeast: Primary Screen | yeast expressing A-beta42, growth rescue, OD600, 48 h; response scale: 0% DMSO, 100% iron-clioquinol control | actives 0.063% (n = 410,000) | Potency, µM (highest dose often 46.1 µM), most hits filed as activators | AID 1347071, 2019; further: nearly all actives have a fitted effect of over 55% in size
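Growth rescue measured by 600 nm absorbance after 48 h yeast culture at 30 C with compound. Values normalized between DMSO and an equimolar ferric chloride plus clioquinol control.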
MBNL1 CUG block – qHTS Assay for Inhibitors of MBNL1-poly(CUG) RNA binding; Muscleblind-like protein 1 (Homo sapiens), Q9NR56; TR-FRET MBNL1-His/biotin-(CUG)12 binding, 665/545 ratio; Potency, µM (top dose mostly 57.5 µM), without a hit: at the highest dose activity change, negative = inhibition, hits mostly inhibitors; actives 0.036% (n = 280,000); AID 2675, 2010; active means well fitted inhibition curve with a large enough effect in the signal ratio, with a control signal flat, not every such curve was filed as active; inconclusive means small, poorly fitted or top-dose-only effect, or effect the other way, or a change in a side signal; inactive means no such curve, though single readings can be large or run the other way; the % refers to the signal ratio; further: on the % scale 0 is the no-effect control and ±100 the full control effect
Target sequence (Q9NR56 whole entry, looked up): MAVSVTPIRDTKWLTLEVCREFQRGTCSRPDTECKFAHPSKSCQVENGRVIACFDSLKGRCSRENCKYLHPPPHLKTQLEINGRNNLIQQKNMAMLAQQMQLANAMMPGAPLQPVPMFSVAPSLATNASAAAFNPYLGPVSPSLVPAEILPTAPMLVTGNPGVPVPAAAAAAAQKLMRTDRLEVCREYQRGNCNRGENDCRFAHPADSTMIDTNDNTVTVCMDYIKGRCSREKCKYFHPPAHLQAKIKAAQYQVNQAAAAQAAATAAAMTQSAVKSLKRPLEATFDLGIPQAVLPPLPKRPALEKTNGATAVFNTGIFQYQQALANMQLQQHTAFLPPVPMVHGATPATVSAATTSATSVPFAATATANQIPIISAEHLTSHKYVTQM
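His-tagged MBNL1 binding to biotinylated (CUG)12 RNA was measured by TR-FRET using terbium anti-His antibody (0.055 ng/ul final) and streptavidin-XL665 (5 nM final). Compounds were titrated 92 nM to 58 uM; 60 min at room temperature.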
TDP-43 yeast inh – qHTS of TDP-43 Inhibitors. AID 652104, 2013. actives 1.8% (n = 410,000). TDP-43 expressing yeast growth rescue, BacTiter-Glo, 24 h. Potency, µM (highest dose often 46.1 µM), for the others: top-dose growth rescue (activation), hits mostly activators; further: % of control where 0% means no effect; nearly all actives have a fitted effect of over 50% in size
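In this qHTS, compounds that restore growth of yeast expressing TDP-43 appear as activators. Cells (OD600=0.02, galactose medium, raffinose-pregrown) are incubated with compound 24 hr at 30 deg C and growth is quantified by BacTiter-Glo.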
aSyn rescue – qHTS of alpha-syn Inhibitors. Yeast expressing alpha-synuclein, growth rescue, BacTiter-Glo, 24 h. AID 652106, 2013. actives 0.14% (n = 370,000). Potency, µM (highest dose often 46.1 µM), inactives show top-dose growth rescue (activation), hits mostly activators; further: % of control where 0% means no effect; nearly all actives have a fitted effect of over 65% in size
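Screening used galactose-induced yeast with toxic alpha-synuclein levels, exposed to compound for 24 hr at 30 deg C. Cell growth, read with BacTiter-Glo luminescence, gave the measured signal.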
Starred values were filed as active, the others as inactive. Unless noted, the call rests on the fitted dose curve; in most records, active means well fitted curve in the direction sought with a large enough effect; inconclusive means small, poorly fitted or top-dose-only effect, or another doubt; inactive means no such curve, though single readings can be large; an effect the other way counts as inactive or inconclusive. Potency means the concentration at half of the fitted maximal effect.

`O=C(COC(=O)c1cccc(Br)c1)NCCc1ccc(F)cc1` gave FUS suppressor inactive, GRP78 ERSR act -1.6%, Abeta yeast res inconclusive, TDP-43 yeast inh 12.6µM* and aSyn rescue 2.7%.
For CC1(C)Cc2ccccc2-c2nc3ccccc3c(=O)n21 the results were FUS suppressor inactive, GRP78 ERSR act -2.3%, Abeta yeast res inactive, MBNL1 CUG block -1.7%, TDP-43 yeast inh 12.6µM* and aSyn rescue 2.1%.
For COc1ccccc1N(CC(O)COc1c(C)cc(C)cc1C)S(=O)(=O)c1ccccc1 (configuration not stated) the results were GRP78 ERSR act -4.3%, Abeta yeast res inactive, MBNL1 CUG block 0.7%, TDP-43 yeast inh 17.8µM* and aSyn rescue 24.4%.
O=C(Nc1nnc(-c2ccccc2)o1)c1ccc(Cl)cc1 was read as GRP78 ERSR act 0.8%, Abeta yeast res inconclusive, MBNL1 CUG block -6.5%, TDP-43 yeast inh inconclusive and aSyn rescue inconclusive.
`COCc1c(C(=O)N2CCCC(C)C2)cnn1-c1nccc(-c2cc(C)sc2C)n1` (configuration not stated) gave GRP78 ERSR act -1.1%.
For OC(c1ccc(F)c(F)c1)c1nc(-c2ccc(Cl)cc2)cs1 (configuration not stated) the results were FUS suppressor inactive, GRP78 ERSR act -1.7%, Abeta yeast res inactive, TDP-43 yeast inh inconclusive and aSyn rescue inconclusive.
Screening CC(C)(C)n1ncc2c(=O)n(Cc3ccc(OC(F)(F)F)cc3)cnc21 returned GRP78 ERSR act -2.1%.
COC(=O)/C=C1\S/C(=N\N=C\CC(=O)OC)NC1=O was read as FUS suppressor 31.6µM*, GRP78 ERSR act 1.5%, Abeta yeast res inconclusive, MBNL1 CUG block -3.9%, TDP-43 yeast inh -7.1% and aSyn rescue -10.7%.
For CCn1nccc1C(=O)Nc1ccc(Cl)cn1 the results were FUS suppressor inactive, GRP78 ERSR act 2.3%, Abeta yeast res inactive, MBNL1 CUG block -5.8%, TDP-43 yeast inh 29.8% and aSyn rescue 0.6%.
Cn1cnc([N+](=O)[O-])c1S(=O)(=O)c1cccc(Cl)c1 was read as FUS suppressor inactive, GRP78 ERSR act -15.5%, Abeta yeast res inactive, MBNL1 CUG block 22.9%, TDP-43 yeast inh 12.6µM* and aSyn rescue 3.9%.
`CC(Oc1cccc(Cl)c1)C(=O)Nc1nc(-c2ccccn2)cs1` (configuration not stated) gave FUS suppressor inactive, GRP78 ERSR act -4.5%, Abeta yeast res inconclusive, TDP-43 yeast inh -38.7% and aSyn rescue 4.47µM*.
CC(C)C(c1nnnn1C1CCCC1)N1CCCc2ccccc21 (configuration not stated) was read as FUS suppressor inactive, GRP78 ERSR act -3.0%, Abeta yeast res inactive, MBNL1 CUG block -1.7%, TDP-43 yeast inh 15.8µM* and aSyn rescue 2.7%.
For CCOC(=O)C1=NOC(C(=O)NC2CCCC2)(C(=O)C2CC2)C1 (configuration not stated) the results were FUS suppressor inactive.
`CCc1ccc(-c2ccc3nnc(SC)n3n2)cc1` gave FUS suppressor inactive, GRP78 ERSR act 17.9%, MBNL1 CUG block inconclusive, TDP-43 yeast inh 15.8µM* and aSyn rescue 0.0%.
For CC(C)(CNC(=O)c1cnn(-c2nccc(-c3cc4ccccc4o3)n2)c1C1CC1)N1CCOCC1 the results were GRP78 ERSR act 1.3%.
For COc1cc(NC(=S)Nc2ccccn2)cc(OC)c1 the results were FUS suppressor inactive, GRP78 ERSR act -1.1%, Abeta yeast res inactive, MBNL1 CUG block -2.9%, TDP-43 yeast inh 10µM* and aSyn rescue 1.5%.
For CCCS(=O)(=O)NCc1c(C)ncc2c1CCN(C(=O)c1cccc(-c3ccccc3F)c1)C2 the results were GRP78 ERSR act -2.4%.
`Cc1ccc(C)c2[nH]c(=O)c(CN(CCN3CCCC3)C(=O)Nc3cccc(Cl)c3)cc12` gave FUS suppressor 35.5µM*, GRP78 ERSR act -11.6%, Abeta yeast res inconclusive, MBNL1 CUG block inconclusive, TDP-43 yeast inh -6.1% and aSyn rescue 5.4%.
`CCCCc1ccc(NC(=S)N2CCCC2)cc1` gave FUS suppressor inactive, GRP78 ERSR act 18.6%, Abeta yeast res 11.2µM*, MBNL1 CUG block -2.4%, TDP-43 yeast inh 20.9% and aSyn rescue -18.1%.
Cc1ccccc1C(=O)NC(=S)Nc1ccccc1N1CCCC1 was read as FUS suppressor inactive, GRP78 ERSR act -2.5%, Abeta yeast res inconclusive, MBNL1 CUG block -1.6%, TDP-43 yeast inh inconclusive and aSyn rescue 0.2%.
For c1cc(N2CCCC2)ccc1C(c1nnnn1C1CCCCC1)N1CCOCC1 (configuration not stated) the results were FUS suppressor 39.8µM*, GRP78 ERSR act -1.2%, Abeta yeast res inactive, MBNL1 CUG block -2.5%, TDP-43 yeast inh -7.3% and aSyn rescue 27.3%.
Screening COc1ccc(OC)c(N(CC(=O)N2CCN(c3cc(Cl)ccc3C)CC2)S(C)(=O)=O)c1 returned FUS suppressor 28.2µM*, GRP78 ERSR act -1.6%, Abeta yeast res inactive, MBNL1 CUG block 0.4%, TDP-43 yeast inh -20.2% and aSyn rescue 2.1%.
CC(C)c1ccc(N(C)C(=O)Cc2c(C(=O)O)n(C)c3ccccc23)cc1 was read as FUS suppressor inactive, GRP78 ERSR act 0.4%, Abeta yeast res inactive, MBNL1 CUG block -3.9%, TDP-43 yeast inh 28.2µM* and aSyn rescue 9.9%.
COc1ccccc1CCc1nc2ccccc2n1C1CCN(C(=O)c2cc(C)nn2C)CC1 was read as GRP78 ERSR act -4.6%.
CCOC(=O)C1=C(SCC)c2cc3c(n2C1=O)CCCC3 was read as FUS suppressor inactive, GRP78 ERSR act 16.2%, Abeta yeast res inactive, MBNL1 CUG block inconclusive, TDP-43 yeast inh -7.7% and aSyn rescue -6.5%.
`Nc1nn(-c2ccccc2)c(N)c1N=Nc1cccc(F)c1` gave FUS suppressor inactive, GRP78 ERSR act 0.9%, Abeta yeast res inactive, MBNL1 CUG block inconclusive, TDP-43 yeast inh inconclusive and aSyn rescue -18.9%.
Screening CCC(CC)C(=O)Nc1cc(-c2cccc(C)c2)nn1-c1ccccc1 returned FUS suppressor inactive, GRP78 ERSR act 5.8%, Abeta yeast res inactive and TDP-43 yeast inh 12.6µM*.
`CCOC(=O)NC[C@@]1(C(=O)OC)CC(=O)N(C)[C@@H]1c1ccccc1` gave FUS suppressor inactive.
